Results taken from PubChem BioAssay (NCATS).
Results filed as inconclusive are left out. The source made the active and inactive calls. The call rests on the fitted dose curve; in most records, active means well fitted inhibition curve with a large enough effect; inconclusive means small, poorly fitted or top-dose-only effect; inactive means no such curve, though single readings can be large or run the other way.

The molecules below were run against Rap guanine nucleotide exchange factor 4 (Homo sapiens) (UniProt Q8WZA2) (assay: Confirmatory qHTS for antagonist of cAMP-regulated guanine nucleotide exchange factor 4 (EPAC2) (AID 1645885; further: nearly all actives have a fitted effect of over 25% in size)). Settings: EPAC2 Rap1B-BODIPY-GDP exchange fluorescence, biochemical; series mostly up to 12.7 µM.
Sequence of Rap guanine nucleotide exchange factor 4 (Homo sapiens) (Q8WZA2 whole entry, looked up): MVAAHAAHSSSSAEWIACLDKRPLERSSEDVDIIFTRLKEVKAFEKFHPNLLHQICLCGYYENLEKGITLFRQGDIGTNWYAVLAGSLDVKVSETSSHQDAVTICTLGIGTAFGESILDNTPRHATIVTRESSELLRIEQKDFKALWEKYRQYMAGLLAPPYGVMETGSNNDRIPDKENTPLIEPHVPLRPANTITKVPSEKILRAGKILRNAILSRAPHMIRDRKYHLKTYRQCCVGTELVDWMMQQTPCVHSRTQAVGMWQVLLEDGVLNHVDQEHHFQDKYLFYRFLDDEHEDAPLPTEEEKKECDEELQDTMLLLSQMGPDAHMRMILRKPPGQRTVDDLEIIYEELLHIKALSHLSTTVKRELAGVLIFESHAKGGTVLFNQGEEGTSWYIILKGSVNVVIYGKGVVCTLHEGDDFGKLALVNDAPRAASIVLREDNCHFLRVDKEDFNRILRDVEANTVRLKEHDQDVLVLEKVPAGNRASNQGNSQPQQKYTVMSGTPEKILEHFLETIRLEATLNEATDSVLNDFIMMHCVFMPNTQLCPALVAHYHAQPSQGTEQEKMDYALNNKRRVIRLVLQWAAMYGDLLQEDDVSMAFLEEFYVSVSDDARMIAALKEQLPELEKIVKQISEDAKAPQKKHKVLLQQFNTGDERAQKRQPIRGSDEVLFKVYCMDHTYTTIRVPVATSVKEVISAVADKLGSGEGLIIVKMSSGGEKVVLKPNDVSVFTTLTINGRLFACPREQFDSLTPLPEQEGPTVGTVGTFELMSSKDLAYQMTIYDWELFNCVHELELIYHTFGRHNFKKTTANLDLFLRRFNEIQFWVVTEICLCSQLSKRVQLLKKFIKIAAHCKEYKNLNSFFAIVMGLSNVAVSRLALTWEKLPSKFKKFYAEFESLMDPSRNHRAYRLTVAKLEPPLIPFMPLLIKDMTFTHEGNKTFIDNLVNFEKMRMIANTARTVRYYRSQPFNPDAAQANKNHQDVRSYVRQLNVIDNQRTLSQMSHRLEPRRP
Potency means the concentration at half of the fitted maximal effect.

Potency, active:
NC(=O)c1c(NC(=O)c2ccccc2)sc2c1CCN(Cc1ccccc1)C2 84.9 µM
CN(C)c1ccc(/C=C2\SC(=S)N(Nc3ncc(C(F)(F)F)cc3Cl)C2=O)cc1 16.9 µM

Potency, inactive:
CN(C)c1ccc(/C=C(\C#N)C(=O)c2ccccc2)cc1
COc1cccc(-n2c(SCC(=O)Nc3ccc(F)cc3F)nc3c([nH]c4ccccc43)c2=O)c1
CCOc1ccc(NC(=O)/C(C#N)=C/c2ccc(N3CCCC3)c(C)c2)cc1
Cc1ccc(S(=O)(=O)C2(C(=O)Nc3ccc(Br)cc3)CC2)cc1
CCOC(=O)C1=C(C)N=c2s/c(=C\c3cccn3C)c(=O)n2C1c1cccc(OC)c1OC (stereo unspecified)
COc1ccc(NC(=O)c2c(-c3ccccc3)c(-c3ccccc3)nn(C)c2=O)c(OC)c1
CCOC(=O)N1CCc2c(sc3c2c(=O)n(-c2ccc(F)cc2)c(=O)n3CC(=O)c2ccc(Cl)cc2)C1
CN(C)c1ccc(C2C=C(c3ccc(Cl)cc3OC(F)F)Nc3ncnn32)cc1 (stereo unspecified)
CCc1ccc(NC(=O)/C(C#N)=C/c2cc3ccc(C)cc3nc2N2CCOCC2)cc1
CN(C)c1ccc(C(=O)/C=C/c2ccc(Br)cc2)cc1
COc1ccccc1C(=O)NNC(=O)CCCN1C(=O)/C(=C/c2cccs2)SC1=S
O=S(=O)(NCC(c1ccco1)N1CCc2ccccc21)c1ccccc1 (stereo unspecified)
COC(=O)c1c(C)c2c(C)cc3ccccn3c-2c1C(=O)OC
CCOc1ccccc1Oc1nc(C)nc2c1oc1ccccc12
